Data published in PubChem BioAssay (NCI).
About 83,000 compounds went through this panel and 20% of them were active in at least one assay; those are over-represented in the sample as a whole.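 Growth was measured after 48 h exposure to one concentration of compound in 96-well plates. Values under 10 count as active.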 The source made the active and inactive calls.

Key:
Test in all cases: NCI-60 one-dose screen, 48 h (100 = growth as untreated, 0 = no growth, -100 = all killed)
Details in all cases: 10 µM unless noted
[1] = system: T-47D breast
[2] = system: MDA-MB-435 melanoma
[3] = system: SW-620 colon
[4] = system: MCF7 breast
[5] = system: HCT-116 colon
[6] = system: HCC-2998 colon
[7] = system: KM12 colon

Measured: growth

COc1ccc(/C(=C/c2cc(OC)c(OC)c(OC)c2)[N+](=O)[O-])cc1
inactive: [5] 11.8% | [6] 91.5% | [7] 15.5%
active: [1] 6.27% | [2] 7.21% | [3] -31% | [4] 1.7%

C/C(=N\N=C1/SCC(=O)N1c1ccccc1)c1ccco1
inactive: [1] 114% | [2] 88.6% | [3] 109% | [4] 53.7% | [5] 92.7% | [6] 109% | [7] 103%

CC(C)CCC[C@@H](C)[C@H]1CC[C@H]2[C@@H]3CC=C4N(c5ccccc5)C(=O)CC[C@]4(C)[C@H]3CC[C@]12C
inactive: [1] 95% | [2] 100% | [3] 99.8% | [4] 89.5% | [5] 99.2% | [6] 102% | [7] 105%

CCN(CC)CCNC(=O)c1c(C)[nH]c(/C=C2\C(=O)Nc3cc(NC(=O)NC(=O)c4ccc(OC)cc4F)ccc32)c1C
inactive: [1] 104% | [2] 110% | [3] 94.9% | [4] 58.3% | [5] 64.7% | [6] 100% | [7] 51.5%

O=C1c2ccccc2C(=O)c2c(NCCN=Cc3c(O)ccc4ccccc34)cccc21
inactive: [1] 75% | [2] 96% | [3] 79.3% | [4] 72.6% | [5] 45.5% | [6] 95.7% | [7] 89%

Cc1cccc[n+]1CCC[n+]1ccccc1C
inactive: [1] 85.6% | [2] 102% | [3] 107% | [4] 96.5% | [5] 86.1% | [6] 107% | [7] 100%

Oc1ccc(O)c(-[n+]2ccccc2)c1
inactive: [1] 110% | [2] 109% | [3] 96.9% | [4] 102% | [5] 93.3% | [6] 102% | [7] 107%

CC(=O)N[C@@H](CNC(=O)c1cc(NC(=O)c2cc(NC(=O)c3cc(NC(=O)c4nccn4C)cn3C)cn2C)cn1C)CC(=O)Nc1cn(C)c(C(=O)Nc2cc(C(=O)Nc3cc(C(=O)Nc4cc(C(=O)NCCCN(C)CCCNC(=O)c5cccc(C(=O)O)c5)n(C)c4)n(C)c3)n(C)c2)n1
inactive: [1] 41.5% | [2] 95.5% | [3] 90.9% | [4] 77.8% | [5] 43.9% | [6] 106% | [7] 42.6%

CCOC(=O)C1CSC(C)(C(=O)OCC)N1 (centres undefined)
inactive: [1] 99.8% | [2] 103% | [3] 104% | [4] 93.4% | [5] 96.6% | [6] 101% | [7] 107%

COc1ccc(N)c(S)c1
inactive: [1] 89.5% | [2] 106% | [3] 93.6% | [4] 94.4% | [5] 92.5% | [6] 103% | [7] 105%

O=C(C[n+]1cccc(Br)c1)c1ccc2c(c1)CCCC2
inactive: [1] 91.6% | [2] 100% | [3] 103% | [4] 90.4% | [5] 88.2% | [6] 103% | [7] 108%

CSc1nc(N)nc2c1ncn2C
inactive: [1] 90.3% | [2] 102% | [3] 101% | [4] 96.7% | [5] 92.1% | [6] 99.8% | [7] 95.6%
